# Bioassay records (PubChem BioAssay)
# The list is not random: actives were taken first. Their share in the collection is about 1.6%.
# HTR5A inv ag – HTR5A inverse agonists in luminescence cell assay, primary screen, counter-screen for OPRM1-OPRD1 heterodimer inverse agonist project, full-deck HTS | HTR5A cell line, inverse agonism | 340,000 tested, 0.083% active | inhibition, % at 9.3 µM | 5-hydroxytryptamine receptor 5A (Homo sapiens), P47898 | AID 504634, 2011; in the data active = inhibition mostly above about 23%, no sharp cut-off; inactive = mostly below about 18%;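 also: 0% = cells with DMSO and 100% = no-cell wells with DMSO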
# Target sequence (P47898 whole entry, looked up): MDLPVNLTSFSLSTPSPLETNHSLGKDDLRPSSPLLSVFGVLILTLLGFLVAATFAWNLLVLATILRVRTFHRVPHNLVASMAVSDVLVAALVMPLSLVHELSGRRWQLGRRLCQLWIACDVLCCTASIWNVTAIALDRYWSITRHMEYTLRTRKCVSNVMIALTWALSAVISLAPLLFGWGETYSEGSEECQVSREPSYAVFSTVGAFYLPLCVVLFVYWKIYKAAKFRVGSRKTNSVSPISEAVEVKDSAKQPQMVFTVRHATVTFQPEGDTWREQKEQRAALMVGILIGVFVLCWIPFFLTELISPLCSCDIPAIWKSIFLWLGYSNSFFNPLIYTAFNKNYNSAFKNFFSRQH
# NALP1 yeast inh – NALP1 inflammasome inhibitors in reconstituted yeast, colorimetric, S. cerevisiae, triplicate retest | inhibition, % at 10 µM | 280,000 tested, 0.61% active | S. cerevisiae NALP1/ASC/caspase-1 growth, X-gal OD620, 72 h; in the data active = inhibition mostly above about 24%, no sharp cut-off; inactive = mostly below about 32%
# MOR-DOR ag – agonists of OPRM1-OPRD1 heterodimerization, primary screen, cell-based, luminescence. cells. activation, % at 9.3 µM. 340,000 tested, 0.3% active. AID 504326, 2011; in the data active = activation above about 18%;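 also: 0% = vehicle-treated cells and 100% = reference agonist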
# HTR5A ag ctr – HTR5A agonists in luminescence cell assay, primary screen, counter-screen for OPRM1-OPRD1 heterodimer agonist project, full-deck HTS; cell-based; 340,000 tested, 0.61% active; activation, % at 9.3 µM; AID 504692, 2011; in the data active = activation mostly above about 9.5%, no sharp cut-off; inactive = mostly below about 7.6%;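 also: 0% = cells with vehicle only and 100% = reference agonist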
# PolyA inh – polyadenylation inhibitors in yeast reporter cells, primary screen, luminescence, S. cerevisiae; S. cerevisiae SKY197-pL101 polyadenylation reporter, beta-gal luminescence; efflux-impaired pdr1/pdr3 knockout yeast; score 100 = 6 SD above DMSO; activity score, % at 12 µM; 300,000 tested, 0.02% active;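 active = lowest replicate activity score at least 50, where 100 means six control SD above control mean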;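 also: yeast exposed to compound for 9 h at 30 °C; higher score means more reporter readthrough which indicates perturbed polyadenylation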
# MOR-DOR inv ag – inverse agonists of MOR-DOR heterodimerization, primary screen, cell-based, luminescence. Mu-type opioid receptor (Homo sapiens) + Delta-type opioid receptor (Homo sapiens), …. cell-based MOR-DOR heterodimer luminescence, inverse agonism. inhibition, % at 9.3 µM. 340,000 tested, 0.21% active; in the data active = inhibition above about 22%, passing the limit was not always enough;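 also: 0% = cells with DMSO and 100% = wells without cells with DMSO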
# Starred values were filed as active, the others as inactive; / = no result given.
SMILES,HTR5A inv ag,NALP1 yeast inh,MOR-DOR ag,HTR5A ag ctr,PolyA inh,MOR-DOR inv ag
COc1ccccc1CCc1nnc(CCC(=O)NCC(C)Oc2cccnc2)o1 (stereo unspecified),-2.3,5.9,-0.5,5.7,12.4,3.5
O=C1c2ccccc2C(=O)N1Nc1ccc([N+](=O)[O-])cc1[N+](=O)[O-],35.3*,19.3,-2.5,-9.5,0.1,12.2
COc1ccc(S(=O)(=O)N(C)C[C@H]2Oc3ccc(NC(=O)c4ccncc4)cc3C(=O)N([C@H](C)CO)C[C@@H]2C)cc1,-14.9,/,-0.1,4.0,/,0.5
CCOC(=O)C1CCCc2c1[nH]c1c(C(=O)O)cccc21 (stereo unspecified),1.0,8.7,-2.1,-0.4,-20.8,11.9
COc1cc(CCC(=O)NNC(=O)c2ccc(C)cc2)cc(OC)c1OC,8.4,-3.9,-2.5,-2.9,8.7,12.3
Cc1ccc(C2CC(c3ccc(Cl)cc3)n3nc(N)nc3N2)cc1 (stereo unspecified),12.5,18.0,-0.8,-4.7,28.2,4.0
Cc1nc(NC(=O)/C=C/c2ccccc2)sc1C(=O)Nc1ccccc1Cl,18.9,7.9,-0.7,-1.9,-3.4,3.7
CN(CC(=O)Nc1ccc(C#N)cc1)Cc1ccc(Cl)cc1,13.7,1.2,3.1,-1.6,3.1,-18.0
COc1ccc(NC(=O)c2cc3cccc(OC)c3oc2=Nc2ccc(C(=O)O)cc2)cc1OC,-14.3,28.4*,-1.7,-1.8,-9.5,8.6
CCN1CCN(c2cc(C)c3cc(NC(=O)c4ccccc4F)ccc3n2)CC1,/,36.7*,/,/,/,/
COc1ccc(C(=O)COC(=O)CN2C(=O)C3C4CCC(C4)C3C2=O)cc1 (stereo unspecified),-2.5,5.2,-1.5,-1.1,3.6,9.7
COc1ccc(/C=C/C(=O)OCC(=O)NCCNC(=O)COC(=O)/C=C/c2ccc(OC)cc2)cc1,-43.8,13.0,1.3,11.9*,-20.0,-7.6
CCCN(CC(=O)Nc1ccccc1C)C(=O)c1nn(CC)c(=O)c2ccccc12,-17.8,/,-1.1,2.5,/,4.3
CCC(C)[C@@H](NC(=O)OC(C)(C)C)c1nnc(S(=O)(=O)Cc2cccc(C)c2)o1 (stereo partly specified),2.8,-7.5,-0.9,14.1*,-45.6,4.0
CCOc1cccc(/C=C/c2ccc3cccc(O)c3n2)c1O,18.2,3.6,5.6,-5.0,-6.4,-28.9
Cc1cc(Cl)c(OCCOCCN2CCN(C)CC2)c(Br)c1,0.6,20.6,-3.5,-0.2,7.8,16.3
COc1ccccc1/C=C/C(=O)OCc1nc2ccccc2c(=O)[nH]1,-3.1,15.8*,-2.7,-3.8,-8.2,14.0
CCN1CCN(C(CNS(=O)(=O)c2ccc(Br)cc2)c2cccnc2)CC1 (stereo unspecified),8.0,10.7,-2.6,12.5*,-2.3,13.9
CCN(CC)CCOC(=O)C1(c2ccccc2)CCOCC1,-31.2,12.9,-1.5,10.6*,-2.1,8.7
CC1(C)C[C@H]2C3=CCC4[C@@]5(C)CC[C@H](O)[C@@](C)(CO)C5CC[C@@]4(C)[C@]3(C)C[C@@H](O)[C@@]2(CO)[C@@H](O)[C@@H]1O (stereo partly specified),-28.4,/,-0.8,9.7,/,4.7
COc1ccc(C(C(=O)NC2CCCCC2)N(C(=O)CCl)c2ccc(Cl)cc2)cc1 (stereo unspecified),-105.7,15.9,89.3*,65.7*,-5.3,-478.5
O=C(CCCC(=O)c1ccc(O)cc1)c1ccc(O)cc1,4.4,/,-1.1,3.1,6.5,6.6
Brc1ccccc1/C=N/Nc1ccc2ccccc2n1,-12.5,-0.6,1.8,-1.7,-6.3,-10.1
O=C(Nc1ccccc1)c1oc2ccccc2c1NC(=O)C1CC1,3.6,-4.4,2.1,-4.1,-5.3,-11.1
N#CCC(=O)N/N=C/c1cn(Cc2ccccc2C#N)c2ccccc12,-19.6,1.5,-1.1,2.0,8.6,5.6
COc1ccc2cc3cc(C(=O)NCc4ccc5c(c4)OCO5)oc3nc2c1,3.7,9.7,0.7,6.4,23.0,-3.9
